CendR NRP1 mod: alters CendR peptide binding to human NRP-1; inhibition, % at 25 µM; FAM-RPARPAR peptide binding to NRP-1, fluorescence polarization; AID 602438; O14786; 360,000 compounds, 0.85% hits;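 active means inhibition or corrected inhibition above about 18%, plus a signal ratio from 0.5 to 1.5, limit read from the data, passing the limit was not always enough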
FAS-TE inh: inhibitors of human fatty acid synthase thioesterase domain | inhibition, % at 15 µM | AID 602261 | 360,000 compounds, 0.67% hits | recombinant FAS-TE, OMFH fluorogenic substrate, fluorescence endpoint | P49327;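 active means compounds whose normalised, plate-corrected inhibition of enzyme fluorescence in the single-dose primary screen is 50% or more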;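 further: 0% = DMSO with enzyme and 100% = substrate without enzyme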
Myeloid diff 2: myeloid differentiation induction | ER-HoxA9 myeloid progenitors, lysozyme-GFP differentiation, flow cytometry | calls only at 10 µM | AID 624256 | 360,000 compounds, 1% hits;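 active means normalized GFP-positive differentiation at or above the plate's own cutoff, the solvent-only control mean plus 3 SD; inconclusive means no clear call, values can overlap the other calls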;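 further: cells exposed to compound for four days before flow analysis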
NadD inh: NadD (S. aureus) enzyme inhibition. purified NadD enzyme, colorimetric absorbance read-out. inhibition, % at 20 µM. 360,000 compounds, 0.78% hits. AID 602399; in the data active means inhibition above about 26%
CRFR2-BP antag: blocks CRF-induced signaling of the CRF-BP/CRF-R2 complex; inhibition, % at 11.8 µM; 350,000 compounds, 0.59% hits; AID 588475; HEK293 CRF-R2/CRF-BP, CRF-induced calcium fluorescence;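 active means inhibition of the ligand-induced calcium signal above about 50% at the single tested concentration, limit read from the data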
Numbers without * were called inactive; i = inactive; u = inconclusive; x = no result shown; + = active, no number. Most compounds without a hit are left out; they make up all but 3.6% or so of the library.

SMILES | CendR NRP1 mod | FAS-TE inh | Myeloid diff 2 | NadD inh | CRFR2-BP antag
N#C/C(=C(/O)COC(=O)CSc1ccc(Cl)cc1)c1nc2ccccc2[nH]1 | -28 | -6 | + | 5 | -22
CC1CCCN(S(=O)(=O)c2ccc(C(=O)Nc3nnc(-c4ccco4)o3)cc2)C1 (stereo not drawn) | -9 | -4 | i | 22 | 9
COc1ccc2c(c1)OC[C@H]1[C@H]2N2C(=O)CN(Cc3ccccc3)C(=O)[C@@]2(C)[C@H]1c1ccccc1 | -13 | 49 | i | 6 | -9
COCCN1C[C@@H](CO)O[C@@H](n2cnc3c(NC4CCCC4)ncnc32)C1 | 4 | -6 | i | -7 | x
CCOC(=O)c1c(C)oc2cc(Br)c(OC(=O)N3CCOCC3)cc12 | 26* | 6 | i | -9 | -15
CCOc1ccccc1OCCCC(=O)Nc1cc(S(=O)(=O)N2CCCCC2)ccc1C | -6 | 7 | i | -5 | -16
Cn1c2ccccc2c2cc(/C=N/NC(=O)c3ccc(O)cc3O)ccc21 | 1 | 6 | i | 40* | -9
NC(CCC(=O)NC(CS)C(=O)NCC(=O)O)C(=O)O (stereo not drawn) | 4 | -3 | + | -2 | 0
CCOC(=O)c1c(NC(=O)C2C3C=CC(C3)C2C(=O)O)sc2c1CC(C)CC2 (stereo not drawn) | 8 | 0 | i | 10 | 16
COc1ccc(C2CC=C(C(C)=O)CN2S(=O)(=O)c2ccccc2)cc1 (stereo not drawn) | 6 | 5 | i | -6 | x
CCCc1ccc(OCc2ccc(C(=O)O)o2)c(OC)c1 | 10 | -4 | i | -3 | -46
CCCOC(=O)c1ccc(Oc2cn[nH]c2-c2ccc(OCC)cc2O)cc1 | -3 | -176 | i | -5 | 107*
Cn1c(/C(C#N)=C/c2cccc(O)c2)nc2ccccc21 | 4 | -1 | i | -2 | -27
CSCCC(NC(=O)c1ccccc1Cl)C(=O)NCCOc1ccc(C)cc1 (stereo not drawn) | 12 | 1 | i | -5 | 10
COc1ccccc1CCNC(=O)C1CC(=O)N(c2ccccc2F)C1 (stereo not drawn) | 9 | -1 | i | 9 | 10
CC(O)(c1ccncc1)c1nc(-c2cccc(C(F)(F)F)c2)cs1 (stereo not drawn) | 3 | 3 | i | -1 | x
COc1ccc(C(=O)Nc2sc3c(c2C#N)CCN(C(C)=O)C3)cc1 | -48 | 9 | i | 2 | -15
O=C(C=P(c1ccccc1)(c1ccccc1)c1ccccc1)c1ccccc1-c1ccccc1C(=O)C=P(c1ccccc1)(c1ccccc1)c1ccccc1 | -3 | -18 | u | 56* | 6
COC(=O)c1ccccc1NC1=C/C(=N\S(=O)(=O)c2ccc(C(=O)O)cc2)c2ccccc2C1=O | 24 | 7 | i | 47* | 14
CC(=O)OCc1ccc(C2=CC(=O)CC(C)(C)C2=O)cc1 | 0 | -4 | i | 1 | -3
Cc1cc(F)ccc1S(=O)(=O)Nc1ccccc1C(=O)NCc1ccccn1 | 0 | 0 | i | 0 | 3
CC(Sc1nnc(-c2ccc(C(C)(C)C)cc2)n1C)C(N)=O (stereo not drawn) | 24* | -2 | i | -1 | -3
Cc1cc(C)cc(-n2c(C)cc(/C=C3\C(=N)N4N=C(CC(C)C)SC4=NC3=O)c2C)c1 | -11 | 34 | i | 35* | -20
COc1ccc(CNC(=O)Nc2cccs2)cc1OC | -8 | -7 | i | 7 | 62*
COC(=O)C(CCC(C(=O)OC)N1C(=O)c2ccccc2C1=O)N1C(=O)c2ccccc2C1=O (stereo not drawn) | -6 | 5 | i | 1 | 0
SMILES | CendR NRP1 mod | FAS-TE inh | Myeloid diff 2 | NadD inh | CRFR2-BP antag
COc1ccc(/C=C2\N=C(C)OC2=O)cc1OC | -12 | 2 | + | -3 | 19
CC(OC(=O)C1CC1)C(=O)Nc1ccc([N+](=O)[O-])cc1Cl (stereo not drawn) | -4 | 3 | + | -6 | -3
Oc1ccc(/C=N/Nc2nc(-c3cccnc3)nc3ccccc23)c(O)c1 | -50 | -3 | i | 39* | -9
CC1(C)CC(=O)C(N=Nc2ccc3ncsc3c2)=C(O)C1 | 4 | -2 | i | -3 | 7
O=C(NCCNC(=O)c1ccc(Br)o1)c1ccc(Br)o1 | 8 | 0 | i | 10 | -7
Cc1ccc(N(C(=O)Cn2nnc(-c3ccccc3F)n2)C(C(=O)NC2CCCC2)c2ccncc2)cc1 (stereo not drawn) | 4 | -6 | i | 3 | 51*
CC(C)c1ccc(NC(=O)CN2C(=O)NC3(CCCC3)C2=O)cc1 | 24* | -2 | i | 3 | -8
